Shown are actives, neighbours in structure and some others; about 6.2% of the full set was active somewhere.
KB-3-1 tox = kills parental KB-3-1 adenocarcinoma cells. KB-3-1 viability, CellTiter-Glo ATP luminescence, 72 h. Potency, µM (titrated, usually from 46.1 µM), most hits filed as cytotoxic. 400,000 tested, 1.4% active. AID 1347075; further: on the % scale 0 is the no-effect control and ±100 the full control effect; nearly all actives have a fitted effect of over 60% in size
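Screening of KB-3-1 cells (DMEM, 10% FBS, phenol-red free) ran from lowest to highest compound concentration; after 72 h at 37 °C viability was read luminescently and curves fitted.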
HT1080NT lethal = kills 2HG-producing HT-1080-NT fibrosarcoma cells; HT-1080-NT fibrosarcoma viability, CellTiter-Glo ATP luminescence, 48 h; Potency, µM (highest dose often 46.1 µM), without a hit: at the top dose activity, negative = less viability, actives largely listed as cytotoxic; 360,000 tested, 1.6% active;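 further: NT is the 2HG producing partner of a matched IDH1 knockdown line; 0% = DMSO-treated cells and -100% = media-only wells without cells; nearly all actives have a fitted effect of over 55% in size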
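Fibrosarcoma NT cells, 750 per well in 5% FBS RPMI, were exposed to compound for 48 hours. Viability: CellTiter-Glo luminescence.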
KB-V1 cytotox = kills drug-selected multidrug resistant KB-V1 cells. Potency, µM (highest dose often 46.1 µM), usual class: cytotoxic. KB-V1 MDR cells viability, CellTiter-Glo, 72 h. AID 1347076. 400,000 tested, 3.4% active; further: on the % scale 0 is the no-effect control and ±100 the full control effect; nearly all actives have a fitted effect of over 60% in size
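Drug-selected KB-V1 cells, grown in DMEM lacking phenol red with 10% FBS, receive compound titrations; after three days at 37 degrees C, surviving cell ATP is quantified by CellTiter-Glo luminescence and responses normalized and curve-fitted.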
ATXN viability = reduces viability in counter-screen for ATXN expression inhibitors; S2 cells (HEK-293 line with an ATXN2-luciferase reporter) viability, CellTiter-Fluor protease fluorescence, 24 h; Potency, µM (highest dose often 56.7 µM), usual class: cytotoxic; 400,000 tested, 0.49% active; further: nearly all actives have a fitted effect of over 40% in size
ATXN2 expr inh = inhibitors of ATXN2 expression | 360,000 tested, 0.72% active | Potency, µM (titrated, usually from 57 µM), without a hit: at the top dose activity change, negative = inhibition, most hits filed as inhibitors | HEK-293 ATXN2-luciferase reporter, luminescence, 24 h; further: on the % scale 0 is the no-effect control and ±100 the full control effect; nearly all actives have a fitted effect of over 55% in size
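ATXN2-luciferase reporter cells (luciferase flanked by upstream and downstream ATXN2 gene portions) were treated 24 h at 37 °C with compounds at up to 57 uM. SteadyGlo luminescence gave expression; GF-AFC fluorescence gave viability.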
HT1080 IDH1KD tx = HT-1080 IDH1 knockdown cell toxicity (counter line); Potency, µM (doses to about 46.1 µM), without a hit: at the top dose activity, negative = toxicity, usual class: cytotoxic; HT-1080 IDH1 knockdown viability, ATP luminescence, 48 h; 360,000 tested, 2% active; AID 686971;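 further: 0% = DMSO wells and -100% = cell-free medium wells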
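After a 2 h attachment period, IDH1KD HT-1080 cells took pin-transferred compound for 48 h at 37 °C; ATP-based luminescence after 10 min room-temperature reagent incubation reported viability.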
* = called active by the depositor; i = inactive; ? = inconclusive; . = no result given; ! = not confirmed by another sample; [ ] = remark or other dose. The call rests on the fitted dose curve; in most records, active means well fitted curve in the direction sought with a large enough effect; inconclusive means small, poorly fitted or top-dose-only effect, or another doubt; inactive means no such curve, though single readings can be large; an effect the other way counts as inactive or inconclusive. Potency means the concentration at half of the fitted maximal effect.

SMILES	KB-3-1 tox	HT1080NT lethal	KB-V1 cytotox	ATXN viability	ATXN2 expr inh	HT1080 IDH1KD tx
ClC1(Cl)CC1CSc1nnc(-c2ccncc2)o1 (configuration not stated)	i	-3%	i	?	.	-11%
CCn1c(SCC(=O)N2c3ccccc3Sc3ccccc32)nnc1-c1ccco1	i	2%	i	i	-16%	0%
Cc1cccnc1C(NC(=O)C1CCN(Cc2ccc(Cl)cc2)CC1)c1ccccc1 (configuration not stated)	i	?	i	i	-18%	?
COc1cc2c(c(OC)c1OC)-c1ccc(NCc3ccccc3)c(=O)cc1C(NC(C)=O)CC2 (configuration not stated)	1.2µM*	3.7µM*	i	i	.	2.3µM*
CCCNC1=C(N(C(C)=O)c2cccc(F)c2)C(=O)c2ccccc2C1=O	1.3µM*	8.2µM*	?	.	28µM*	4.6µM*
CCOc1ccc2nc3cc(N)ccc3c(N)c2c1	.	.	.	?	13µM*	.
COc1ccccc1-c1noc(-c2ccco2)n1	i	-8%	i	i	48%	-3%
CC(=NNC(=O)c1ccncc1)c1ccccc1O	?	?	i	i	?	?
Cc1ccccc1N1CCN(C2CCCN(C(=O)c3snnc3C)C2)CC1 (configuration not stated)	i	7%	?	i	0%	0%
C=CCCC(=O)Nc1nc(C)c(-c2csc(Nc3ccc(Cl)cc3Cl)n2)s1	?	16µM*	?	i	-11%	?
CCCCN(C)Cc1c(C(=O)N2CCc3ccccc3C2)nc2ccc(Cl)cn12	i	-3%	?	i	-9%	1%
CN(Cc1cccnc1)C(=O)c1cc(S(=O)(=O)Nc2ccccc2F)ccc1Cl	i	-2%	i	i	-6%	-2%
N=c1c(S(=O)(=O)c2ccc(Cl)cc2)cc2c(=O)n3ccccc3nc2n1CCN1CCOCC1	i	12%	13µM*	i	1%	2%
COc1ccc(-n2nnnc2SC(C)C(=O)NC2CCCC2)cc1 (configuration not stated)	i	2%	i	i	.	-1%
Cc1ccccc1OCC(O)Cn1c(NCc2ccco2)nc2c1c(=O)n(C)c(=O)n2C (configuration not stated)	i	-22%	?	i	-4%	0%
O=C(NC(CSCc1ccccc1)C(=O)N/N=C/c1ccc(O)cc1O)c1ccc([N+](=O)[O-])cc1 (configuration not stated)	?	2.8µM*	i	i	3.2µM*	0.89µM*
O=C(Nc1ccc(Cl)cc1)Nc1nnc(-c2ccncc2)s1	?	8%	2.6µM*!	?	?	11%
COc1ccc(NC2=C(Cl)C(=O)N(CCc3ccccc3)C2=O)cc1	i	-1%	i	i	27%	-7%
Cc1ccc(N(C(=O)Cn2nnc(-c3ccccc3)n2)C(C(=O)NC2CCCCC2)c2ccccn2)cc1C (configuration not stated)	i	-3%	1.2µM*	i	-1%	2%
COc1ccc(C(=O)Nc2nc(C)cc(C)n2)cc1[N+](=O)[O-]	i	2%	i	i	1%	2%
Cc1ccc2[nH]c(=O)c(C3C(C#N)=C(N)Oc4c3ccc3cccnc43)cc2c1 (configuration not stated)	16µM*	-27%	2.6µM*	.	?	?
Cc1c(C(=O)NCc2ccccn2)sc2nc(-c3ccccc3)cn12	9.2µM*	?	i	i	?	?

Screening results as filed in PubChem.
